# The other results are listed elsewhere or left out. Active and inactive are the calls of the source. No rule for the calls is given here.
# Assay: TO-PRO-1 dye complex inhibitors on d(CAG) DNA, dose response, counter-screen, biochemical, fluorescence, late stage (AID 720649)
# Details: d(CAG) DNA duplex TO-PRO-1 dye displacement
compound,measurement,value
Cc1noc(NS(=O)(=O)c2ccc(NC(=O)c3oc4ccc(F)cc4c3C)cc2)c1C,IC50,4.19 µM (active)

# — PubChem BioAssay AID720649 (The Scripps Research Institute Molecular Screening Center, 2013)
